Conditions in all cases: treatment time: 24 h
The test system of experiment [1] is A549-ACTB-RAB5A. Kind of experiment: lowest phenotypically active concentration; higher = less potent. In short, it runs like this: (§1)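 Fifteen reporter lines derived from A549, HepG2 and WPMY1 cells by gene editing, carrying BFP for segmentation plus GFP and RFP/FusionRed markers, were exposed to 0.3, 1, 3 or 9 µM for 24 h in four wells each and imaged live. Live-cell features from each well were normalised to solvent control wells. A well set counted as deviating when ≥3 of 4 wells lay beyond the 95th percentile of control Euclidean distances, and as reproducible when the median replicate Pearson correlation exceeded the 95th percentile of non-replicates. Phenotypic activity was assigned only when both criteria were met.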

Experiment [2] deals with A549-CANX-COX4. The experiment is described as above. Summed up:
as §1

Experiment [3] deals with A549-GM130-SQSTM1. The description is as above. In short, it runs like this: as §1
Experiment [4] has as its system A549-TP53BP1-CLTA. The description is as above. In short, it runs like this: as §1
The test system of experiment [5] is A549-TUBA1B-RELA. The experiment is described as above. Summed up: as §1
Experiment [6] concerns HepG2-TP53BP1-CLTA. The experiment is described as above. In short, it runs like this:
as §1

Experiment [7] has as its system A549-ACTB-RAB5A. Kind of experiment: phenotypically active (imaging signature differs from DMSO and reproducible) at any of 0.3-9 uM (binary (1 = active, 0 = inactive)); higher = active. Summed up:
as §1

Experiment [8] deals with A549-CANX-COX4. The experiment is described as above. Summed up:
as §1

Experiment [9] relates to A549-GM130-SQSTM1. The description is as above. Summed up: as §1
The test system of experiment [10] is A549-TP53BP1-CLTA. The description is as above. In short, it runs like this:
as §1

The subject of experiment [11] is A549-TUBA1B-RELA. The description is as above. Summed up: as §1
The subject of a further experiment is HepG2-ACTB-RAB5A. The experiment is described as above. Summed up: as §1
Another experiment deals with HepG2-CANX-COX4. The description is as above. In short, it runs like this: as §1
A further experiment concerns HepG2-GM130-SQSTM1. The experiment is described as above. Summed up:
as §1

Experiment [12] relates to HepG2-TP53BP1-CLTA. The description is as above. Summed up: as §1
The next experiment deals with HepG2-TUBA1B-RELA. The experiment is described as above. In short, it runs like this:
as §1

The next experiment relates to WPMY1-CANX-COX4. The description is as above. Summed up: as §1
The test system of the next experiment is WPMY1-GM130-SQSTM1. The description is as above. Summed up:
as §1

The test system of the next experiment is WPMY1-TP53BP1-CLTA. Described as above. In short, it runs like this:
as §1

The test system of another experiment is WPMY1-TUBA1B-RELA. The description is as above. Summed up:
as §1

Bounds are passed on as bounds.

Regarding `COc1ccc2[nH]c(C(=O)c3ccccc3)cc2c1`, the “lowest phenotypically active concentration” value with A549-ACTB-RAB5A [1], in the experiment with A549-CANX-COX4 [2], with A549-GM130-SQSTM1 [3], with A549-TP53BP1-CLTA [4], with A549-TUBA1B-RELA [5] and with HepG2-TP53BP1-CLTA [6] was not above 0.3 µM in each case. The phenotypically active in the experiment with A549-ACTB-RAB5A [7], in the experiment on A549-CANX-COX4 [8], in the experiment on A549-GM130-SQSTM1 [9], in the experiment on A549-TP53BP1-CLTA [10], in the experiment with A549-TUBA1B-RELA [11] and in the experiment on HepG2-ACTB-RAB5A was 1 (active) throughout. Besides, the phenotypically active in the experiment on HepG2-CANX-COX4, in the experiment on HepG2-GM130-SQSTM1, with HepG2-TP53BP1-CLTA [12], in the experiment with HepG2-TUBA1B-RELA, in the experiment with WPMY1-CANX-COX4 and in the experiment on WPMY1-GM130-SQSTM1 was 1 (active) throughout. Besides, the phenotypically active in the experiment on WPMY1-TP53BP1-CLTA and in the experiment on WPMY1-TUBA1B-RELA was 1 (active) in each case.

For `CC(=O)NCC(=O)N1[C@@H]2CC[C@H]1c1ccc(Nc3ncc(C(F)(F)F)c(NC4CCC4)n3)cc12`, the “lowest phenotypically active concentration” value with A549-ACTB-RAB5A [1], in the experiment with A549-CANX-COX4 [2], with A549-GM130-SQSTM1 [3], in the experiment with A549-TP53BP1-CLTA [4], in the experiment with A549-TUBA1B-RELA [5] and in the experiment with HepG2-TP53BP1-CLTA [6] was not above 0.3 µM in each case. In addition, the phenotypically active in the experiment on A549-ACTB-RAB5A [7], with A549-CANX-COX4 [8], in the experiment with A549-GM130-SQSTM1 [9], in the experiment with A549-TP53BP1-CLTA [10], in the experiment on A549-TUBA1B-RELA [11] and with HepG2-ACTB-RAB5A was 1 (active) throughout. For the same molecule, the phenotypically active in the experiment on HepG2-CANX-COX4, with HepG2-GM130-SQSTM1, in the experiment with HepG2-TP53BP1-CLTA [12], with HepG2-TUBA1B-RELA, in the experiment on WPMY1-CANX-COX4 and with WPMY1-GM130-SQSTM1 was 1 (active) each time. Also, the phenotypically active in the experiment on WPMY1-TP53BP1-CLTA and with WPMY1-TUBA1B-RELA was 1 (active) in each case.

As to `COc1cc(C(=O)N2CCC(N3CCN(C)CC3)CC2)ccc1Nc1ncc2c(n1)N(C)c1ccccc1C(=O)N2C`, the “lowest phenotypically active concentration” value was 3 µM in the experiment with A549-ACTB-RAB5A [1]; 3 µM with A549-CANX-COX4 [2]; 3 µM in the experiment with A549-GM130-SQSTM1 [3]; 9 µM in the experiment on A549-TP53BP1-CLTA [4]; 3 µM with A549-TUBA1B-RELA [5]; 3 µM with HepG2-TP53BP1-CLTA [6]. In addition, the phenotypically active with A549-ACTB-RAB5A [7], in the experiment with A549-CANX-COX4 [8], in the experiment with A549-GM130-SQSTM1 [9], in the experiment with A549-TP53BP1-CLTA [10], in the experiment on A549-TUBA1B-RELA [11] and with HepG2-ACTB-RAB5A was 1 (active) in each case. The phenotypically active in the experiment on HepG2-CANX-COX4, in the experiment on HepG2-GM130-SQSTM1, in the experiment on HepG2-TP53BP1-CLTA [12], in the experiment on HepG2-TUBA1B-RELA, in the experiment with WPMY1-CANX-COX4 and in the experiment with WPMY1-GM130-SQSTM1 was 1 (active) each time. Moreover, the phenotypically active in the experiment with WPMY1-TP53BP1-CLTA and in the experiment on WPMY1-TUBA1B-RELA was 1 (active) in each case.

Regarding `O=C1Cc2c([nH]c3ccc(Br)cc23)-c2ccccc2N1` [Kenpaullone], the “lowest phenotypically active concentration” value with A549-ACTB-RAB5A [1], in the experiment with A549-CANX-COX4 [2], in the experiment with A549-GM130-SQSTM1 [3], in the experiment with A549-TP53BP1-CLTA [4], in the experiment with A549-TUBA1B-RELA [5] and in the experiment on HepG2-TP53BP1-CLTA [6] was 3 µM each time. Moreover, the phenotypically active in the experiment on A549-ACTB-RAB5A [7], with A549-CANX-COX4 [8], in the experiment with A549-GM130-SQSTM1 [9], in the experiment on A549-TP53BP1-CLTA [10], with A549-TUBA1B-RELA [11] and with HepG2-ACTB-RAB5A was 1 (active) each time. Further, the phenotypically active in the experiment on HepG2-CANX-COX4, in the experiment on HepG2-GM130-SQSTM1, with HepG2-TP53BP1-CLTA [12], with HepG2-TUBA1B-RELA, in the experiment with WPMY1-CANX-COX4 and in the experiment with WPMY1-GM130-SQSTM1 was 1 (active) in each case. In addition, the phenotypically active in the experiment with WPMY1-TP53BP1-CLTA and with WPMY1-TUBA1B-RELA was 1 (active) each time.

Consider `CCc1cccc(CC)c1NC(=O)N1Cc2[nH]nc(NC(=O)c3ccc(N4CCN(C)CC4)cc3)c2C1`, for which the “lowest phenotypically active concentration” value in the experiment with A549-ACTB-RAB5A [1] is not above 0.3 µM; in the experiment with A549-CANX-COX4 [2], 3 µM; in the experiment on A549-GM130-SQSTM1 [3], 1 µM; in the experiment with A549-TP53BP1-CLTA [4] it was 3 µM; in the experiment on A549-TUBA1B-RELA [5], 1 µM; in the experiment with HepG2-TP53BP1-CLTA [6], not above 0.3 µM. For the same molecule, the phenotypically active in the experiment with A549-ACTB-RAB5A [7], in the experiment with A549-CANX-COX4 [8], in the experiment on A549-GM130-SQSTM1 [9], in the experiment with A549-TP53BP1-CLTA [10], in the experiment on A549-TUBA1B-RELA [11] and in the experiment with HepG2-ACTB-RAB5A was 1 (active) throughout. Further, the phenotypically active in the experiment with HepG2-CANX-COX4, with HepG2-GM130-SQSTM1, in the experiment with HepG2-TP53BP1-CLTA [12], with HepG2-TUBA1B-RELA, in the experiment with WPMY1-CANX-COX4 and with WPMY1-GM130-SQSTM1 was 1 (active) each time. For the same molecule, the phenotypically active in the experiment with WPMY1-TP53BP1-CLTA and in the experiment with WPMY1-TUBA1B-RELA was 1 (active) in each case.

(Values after the supplement of paper PMC7411054.)
